Experimental findings from PubChem BioAssay AID434970 (Sanford-Burnham Center for Chemical Genomics, 2010) are described below.

In all, about 11,000 compounds went through this assay and about 310 (2.8%) were called active. Rule as the data show it: active = activity change below about -85%; inactive = the rest. The sample as a whole holds a higher share of actives than the screen did.

The test has as its system intestinal alkaline phosphatase [Mus musculus]. As to the kind of experiment: activators of mouse IAP, confirmation, biochemical, luminescence, single concentration (AID 434970). Particulars: purified mouse IAP, CDP-Star luminescence, 30 min, at 10 µM; activation factor: measured here: IAP activation factor, stronger effect = higher value; activity change, negative = activation: stronger effect = lower value.
For the compound `O=C(Nc1ccc2nc(-c3ccc4nc[nH]c4c3)[nH]c2c1)c1cccs1`, the activation factor turned out to be 1.05 and the activity change, negative = activation was -5.3% (inactive).

In the case of `Cc1onc(-c2ccccc2Cl)c1C(=O)OCC(=O)c1ccc2c(c1)OCCO2`, the activation factor is 0.972 and the activity change, negative = activation is 2.85% (inactive).

Turning to `O=C(N/C=C/c1ccccc1)Nc1ccc(Cl)cc1`, the activation factor was 2.71 and the activity change, negative = activation is -171% (active).

For `CCOC(=O)c1cccc(NC(=O)Nc2ccc(OCC)cc2)c1`, the activation factor was 1.88 and the activity change, negative = activation was -87.6% (inactive).

As to `CCN([C@H](CO)CC(C)C)S(=O)(=O)c1ccccc1`, the activation factor was determined as 1.09 and the activity change, negative = activation was -8.75% (inactive).

On to `COC(=O)[C@H]1C2CCC(C(=O)OC)(CC2)[C@H]1C(=O)OC`, for which the activation factor was 0.915 and the activity change, negative = activation was 8.55% (inactive).

With `C#CCOCCOCCOCCNc1nc(N2CCN(C(=O)CCCCCCCCCCNC(=O)[C@H]([C@@H](C)CC)n3cc(CCCCN=C(N)N)nn3)CC2)nc(N2CCN(C(=O)CCCCCCCCCCNC(=O)[C@H](CCCCN)n3cc(C[C@@H](C)CC)nn3)CC2)n1`, the activation factor worked out at 8.58 and the activity change, negative = activation was -758% (active).

As for `Cc1nc(SCN2C(=O)c3ccccc3C2=O)n[nH]1`, the activation factor worked out at 0.945 and the activity change, negative = activation was 5.55% (inactive).

Turning to `COC(=O)c1sc2ncn(-n3c(C)ccc3C)c(=O)c2c1C`, the activation factor is 1.03 and the activity change, negative = activation is -3.25% (inactive).

In the case of `O=C(Nc1ccc2c(c1)OCCO2)C1CCN(S(=O)(=O)c2cccc3nsnc23)CC1`, the activation factor came to 0.988 and the activity change, negative = activation was 1.25% (inactive).

Turning to `O=C(CNC1CCCCCC1)Nc1ccccc1N1CCCCC1`, the activation factor was 1.04 and the activity change, negative = activation was -3.7% (inactive).

Consider `CC(=O)c1cccc(NC(=O)Nc2cccnc2)c1`, for which the activation factor amounted to 1 and the activity change, negative = activation is -0.35% (inactive).

On to `COc1ccc(NC(=O)NC2CC3CCCC(C2)N3Cc2ccccc2)cc1` (configuration not stated), for which the activation factor is 2.71 and the activity change, negative = activation was -171% (active).

On to `c1ccc(-n2nnnc2SCc2cccc3nsnc23)cc1`, for which the activation factor was 0.908 and the activity change, negative = activation was 9.2% (inactive).

Take `O=C1c2ccccc2[C@@H]2C[C@@H](O)[C@H](Nc3cccc(Cl)n3)CCN12`: the activation factor is 1.01 and the activity change, negative = activation is -0.85% (inactive).

Take `O=C(CCN1C(=O)c2ccccc2C1=O)NC(=S)Nc1cccc(Cl)c1`: the activation factor came to 0.956 and the activity change, negative = activation is 4.4% (inactive).

With `O=C(NOCc1ccccc1)c1ccccc1`, the activation factor was determined as 0.948 and the activity change, negative = activation is 5.2% (inactive).

As for `CC(NC(=S)Nc1ccc(S(=O)(=O)N2CCOCC2)cc1)C1CC2CCC1C2` (configuration not stated), the activation factor was 2.45 and the activity change, negative = activation is -145% (active).

Consider `CCN(CC)c1ccc(NC(=O)c2cccc(OC)c2)c(C)c1`, for which the activation factor was determined as 0.97 and the activity change, negative = activation was 3.05% (inactive).

Take `COc1ccccc1C(CC(=O)Nc1ccc(Cl)cc1)c1ccc(OC(C)C)cc1` (configuration not stated): the activation factor came out at 1.91 and the activity change, negative = activation is -90.9% (active).

Take `CC1CCN(C(c2cccs2)c2nnnn2Cc2ccccc2)CC1` (configuration not stated): the activation factor is 0.984 and the activity change, negative = activation was 1.65% (inactive).

For the compound `Cc1cccc(NC(=O)NC2CCCc3ccccc32)c1` (configuration not stated), the activation factor was 3.36 and the activity change, negative = activation is -236% (active).

As for `O=C(NCCCCc1ccccc1)NC[C@@H]1CC[C@@H](Cc2ccc(-c3ccccc3)cc2)O1`, the activation factor was determined as 4.44 and the activity change, negative = activation was -344% (active).

With `C[C@H]1CN([C@@H](C)CO)C(=O)c2cccc(NC(=O)Nc3ccc(C(F)(F)F)cc3)c2O[C@@H]1CN(C)S(=O)(=O)c1ccc(Cl)cc1`, the activation factor is 1.47 and the activity change, negative = activation was -46.7% (inactive).

As to `c1coc(C2Nc3ccccc3C3OCCC23)c1` (configuration not stated), the activation factor stood at 1.1 and the activity change, negative = activation was -10.4% (inactive).

As for `CCCN1C2CCCC1CC(NC(=O)Nc1cccc(C(C)=O)c1)C2` (configuration not stated), the activation factor came out at 1.05 and the activity change, negative = activation was -5.35% (inactive).

`COc1ccccc1CN1CCC(n2nccc2NC(=O)CCCc2ccccc2)CC1`: the activation factor turned out to be 2.08 and the activity change, negative = activation is -108% (active).

Consider `COc1ccc(NC2=C(C(C)=O)C(c3ccc(OC)c(OC)c3)C(C(C)=O)C(C)(O)C2)cc1` (configuration not stated), for which the activation factor amounted to 1.08 and the activity change, negative = activation was -7.85% (inactive).

As for `Cc1ccc(CN2CCC(C(=O)Nc3cccc(-c4cccc(F)c4)c3)CC2)o1`, the activation factor was 1.48 and the activity change, negative = activation is -48.2% (inactive).

Take `CCN(Cc1cc2ccccc2[nH]c1=O)S(=O)(=O)c1ccccc1`: the activation factor was determined as 1.02 and the activity change, negative = activation was -1.85% (inactive).

`CCOC(=O)c1c(C)[nH]c(O)c1C=Nc1ccc(C(F)(F)F)cc1`: the activation factor was found to be 0.846 and the activity change, negative = activation is 15.4% (inactive).

On to `COC(=O)c1cn(CC(=O)NC2CCCCC2)c2ccccc12`, for which the activation factor is 1.04 and the activity change, negative = activation is -3.9% (inactive).

In the case of `Cc1cc(C)c(NC(=S)NC(NC(=O)c2ccccc2)C(Cl)(Cl)Cl)c(C)c1` (configuration not stated), the activation factor stood at 1.28 and the activity change, negative = activation was -28.3% (inactive).

Regarding `Cc1cc(C)cc(NC(=O)NCC2CCN(Cc3cc(C)ccc3C)CC2)c1`, the activation factor stood at 2.32 and the activity change, negative = activation was -132% (active).

On to `COc1cccc(NC(=O)Nc2ccc3c(c2)N(C)C(=O)CS3)c1`, for which the activation factor was 0.986 and the activity change, negative = activation was 1.5% (inactive).

`CC(C)=CCC/C(C)=C/CNC(=O)C[C@H]1C[C@H](C(=O)N(C(C)C)C(C)C)[C@@]2(C)c3[nH]c4cc(-c5ccco5)ccc4c3CCN2C1=O`: the activation factor came out at 1.39 and the activity change, negative = activation is -39.4% (inactive).

For the compound `COc1cc(OC)cc(C(=O)Nc2c(F)cccc2F)c1`, the activation factor worked out at 1.02 and the activity change, negative = activation is -1.9% (inactive).

With `CCOC(=O)c1cccc(NC(=O)Nc2cc(OC)ccc2OC)c1`, the activation factor was 1.69 and the activity change, negative = activation was -68.8% (inactive).

Take `CCOC(=O)C1=C(C)N(C[C@@H]2CC[C@@H](Cc3ccc(-c4ccccc4)cc3)O2)C(=O)NC1c1ccc(C(F)(F)F)cc1` (some centres not stated): the activation factor was determined as 0.924 and the activity change, negative = activation was 7.6% (inactive).

Consider `COc1cccc(CN(CC(=O)NC2CCCC2)C(=O)Cn2nnc(-c3cccs3)n2)c1`, for which the activation factor is 1.07 and the activity change, negative = activation is -7.3% (inactive).

As for `COc1ccc(N2CCN(c3nc(NCCO)nc(N4CCOCC4)n3)CC2)cc1`, the activation factor worked out at 0.927 and the activity change, negative = activation is 7.25% (inactive).
